# SKN-1 block – C. elegans SKN-1 inhibition | C. elegans VP596 Pgst-4::GFP/RFP ratio, acrylamide-induced, 24 h | inhibition, % at 21.8 µM | 360,000 tested, 0.49% active;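 active = interference check ratio from 0.5 to 1.5 plus GFP to RFP signal ratio inhibition reaching or exceeding a fixed threshold, cut at about 30% in these data, passing the limit was not always enough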
# TAG inh – inhibitors of triacylglycerol accumulation. H9c2 cells, Nile Red lipid (TAG) fluorescence; cells loaded with 200 µM oleic acid. inhibition, % at 12.5 µM. 230,000 tested, 0.66% active;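 active = pattern-corrected inhibition of lipid staining of at least 50% with the nuclear-stain viability signal not falling by more than 50%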;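 also: 0% = DMSO wells and 100% = triacsin C control wells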
# CRFBP-R2 block – CRF-BP/CRF-R2 complex antagonism; HEK293 CRF-R2/CRF-BP, CRF-induced calcium fluorescence; inhibition, % at 11.8 µM; 350,000 tested, 0.59% active;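 active = inhibition of the ligand-induced calcium signal above about 50% at the single tested concentration, limit read from the data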
# Cardio protect – modulators protecting cardiomyocytes from myocardial damage. H9c2 cardiomyocytes, H2O2 injury protection, ATPLite, 2 h. protection from H2O2 cell death, % at 20 µM. 360,000 tested, 0.63% active;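 active = compounds giving at least 50% protection of heart cells from peroxide-induced death in the single-dose screen, raw or plate-pattern-corrected value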;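 also: 0% = DMSO wells with peroxide and 100% = DMSO wells without peroxide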
# iPSC survival up – increases survival of single human iPS cells; hiPSC single-cell survival, ATPlite luminescence; 100% = ROCK inhibitor wells, 0% = DMSO; survival enhancement, % at 20 µM; 360,000 tested, 0.044% active; AID 602274; in the data active = survival enhancement above about 18%;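 also: cells exposed to compounds for 16 hours before the ATP read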
# CRFBP-R2 agonist – CRF-BP/CRF-R2 complex agonism. activation, % at 13.2 µM. HEK293 CRF-R2/CRF-BP, calcium dye fluorescence (FLIPR); percent of saturating CRF peptide response. 350,000 tested, 0.46% active;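 active = activation of at least 50%, plus an integration ratio under a set limit after plate pattern correction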;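 also: plate controls were neutral control wells without compound for no effect and CRF at EC100 for full effect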
# Numbers without * were called inactive; · = not tested or not shown. Hits are enriched below; roughly 2.5% of the tested compounds scored in any of these assays.
SMILES,SKN-1 block,TAG inh,CRFBP-R2 block,Cardio protect,iPSC survival up,CRFBP-R2 agonist
Clc1ccc(-c2cc3nc(NCc4cccc(Cl)c4)ccn3n2)cc1,21,19,·,-6,-2,·
O=C(NCc1nc2ccccc2[nH]1)c1ccc(Cl)c(S(=O)(=O)N2CCCC2)c1,13,·,-1,4,3,0
O=C(Nc1ccc(C(=O)N2CCOCC2)cc1)c1cnn2c(C(F)F)cc(-c3ccccc3)nc12,3,21,7,55*,0,0
Cn1c(=O)c2[nH]c(-c3ccccc3)c(O)c2n(C)c1=O,-6,·,-43,-9,2,70*
Cc1cccc(C)c1NC(=O)C1(C)CN(S(C)(=O)=O)CC(=O)N1Cc1ccc2c(c1)OCO2 (stereo unspecified),-3,·,·,·,·,·
C[N+](C)(C)CCN1CCc2ccccc21,-14,·,·,·,0,·
Cc1cccc(OCc2n(CC(=O)OC3CC(C)CCC3C(C)C)c3ccccc3[n+]2C)c1 (stereo unspecified),5,98*,-105,-21,-5,18
COc1cc(/C=C2/SC(=Nc3ccc(O)cc3)NC2=O)ccc1O,0,59*,-4,6,-1,21
COc1ccc2[nH]c(=O)c(CN(Cc3cccnc3)C(=O)Nc3ccccc3)cc2c1,24,·,-15,30,1,-4
COc1ccc(C2C3=C(CC(C)(C)CC3=O)Nc3c2c(=O)n(C)c(=O)n3C)cc1OC (stereo unspecified),-14,-1,113*,5,0,2
CC(=O)c1cc(F)c(N2CCCC2)cc1C,19,12,-24,-22,-2,-2
COc1ccc(-c2sc3ccccc3c2-c2ccc(OC)cc2F)cc1,7,·,·,·,0,·
CC(C(=O)N1CCCC1)N1CCN(c2ccccc2O)CC1 (stereo unspecified),1,-9,3,10,0,0
COC1=C/C(=C/c2c(N)n3nc(CC(=O)N4CCCC4)sc3nc2=O)C=CC1=O,1,·,-34,6,-1,18
COc1ccc(S(=O)(=O)NNC(=O)c2csc(-n3nc(C)cc3C(F)(F)F)n2)cc1,-11,-7,61*,9,-3,-4
Cc1cc(C)c(C)c(S(=O)(=O)N2CCC(C(=O)NNC(=O)c3ccccc3O)CC2)c1C,-5,-6,2,66*,0,-1
c1csc(CNc2ccc3c(c2)OCCO3)c1,3,·,38,-9,-2,-2
C=C(C)C(=O)Nc1cccc(C2=NOC3(C2)C[C@@H](C(N)=O)N(C(=O)c2cc([N+](=O)[O-])cc([N+](=O)[O-])c2C)C3)c1 (stereo partly specified),6,10,2,0,-2,0
COc1ccc(OC)c2[nH]c(C(=O)N/N=C/c3ccccc3O)cc12,5,·,40,39,0,2
Brc1ccc(-c2nn3c(-c4ccccn4)nnc3s2)o1,13,-13,-2,52*,-1,-1
FC(F)(F)c1ccc(-c2nc3ccccc3s2)cc1,9,·,·,-9,-1,·
COc1ccc(NC(=O)NCCCN2CCc3ccccc3C2)cc1,-7,·,52*,8,0,-2
Cc1cc(C)n(-c2ccc3cccc(NS(C)(=O)=O)c3n2)n1,-3,-55,-6,88*,-1,0
COCCN1CC(=O)N(c2cccc(C)c2C)C(c2ccc(Cl)cc2)C1=O (stereo unspecified),-7,8,56*,-3,2,-3
CN1CCN(c2ccc([N+](=O)[O-])c(-n3nc(-c4ccccc4)c4ccccc4c3=O)c2)CC1,15,17,5,-2,1,1
Cn1nnnc1SCC(=O)N1CCN(c2cccc(Cl)c2)CC1,39*,-3,17,7,2,2
CCCC(=O)Nc1ccc2nc(SCC(=O)N3CCCC3)sc2c1,6,-2,15,13,0,2
CCN(c1ccccc1)S(=O)(=O)c1ccc(NC(=O)c2ccco2)cc1,1,-5,77*,5,0,-2

# Source: PubChem BioAssay (Sanford-Burnham Center for Chemical Genomics)
